SARS PLpro yeast: qHTS of Yeast-based Assay for SARS-CoV PLP. S. cerevisiae expressing SARS-CoV PLpro, growth rescue. Potency, µM (highest dose often 32.9 µM), actives largely listed as activators. 330,000 tested, 0.19% active. AID 485353, 2010; calls by dose curve; further: nearly all actives have a fitted effect of over 55% in size
Shiga inhibitor: A qHTS for Small Molecule Inhibitors of Shiga Toxin. Vero cells, Shiga toxin protein synthesis inhibition reporter. inhibition, % at 38.7 µM. 290,000 tested, 9.2% active; in the data active means inhibition mostly above about 28%, no sharp cut-off; inactive means mostly below about 43%
Pf growth 96h: Primary qHTS for delayed death inhibitors of the malarial parasite plastid, 96 hour incubation; P. falciparum luciferase reporter growth, 96 h; AID 504834, 2011; Potency, µM (highest dose often 28.7 µM), hits mostly inhibitors; 320,000 tested, 6.9% active
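Two parasite generations (96 h, 37 C, 5% CO2) of compound exposure in infected erythrocytes (0.05% parasitemia, 2% hematocrit). Luciferase-reporter P. falciparum; decreased luminescence indicates inhibited growth, aimed at apicoplast-acting delayed death.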
Pf growth 48h: Primary qHTS for delayed death inhibitors of the malarial parasite plastid, 48 hour incubation. P. falciparum luciferase growth in erythrocytes, 48 h. Potency, µM (highest dose often 28.7 µM), actives largely listed as inhibitors. 310,000 tested, 5.9% active. AID 504832, 2011
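In quantitative HTS format, infected erythrocytes bearing luciferase-reporter parasites were treated for a single generation at 37 C. Luminescence after adding detection reagent served as the growth measure.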
Cycloheximide cs: Cycloheximide Counterscreen for Small Molecule Inhibitors of Shiga Toxin | cell reporter, cycloheximide protein synthesis inhibition counterscreen | max response, % | 300,000 tested, 12% active; in the data active means max response mostly above about 13%, no sharp cut-off; inactive means mostly below about 14%; further: read at 38.3 µM for the half of the compounds with a filed dose
NS1 inh: qHTS Assay for Inhibitors of Influenza NS1 Protein Function. Potency, µM (doses to about 46.1 µM). 270,000 tested, 0.4% active. AID 2326, 2010; calls by dose curve; further: actives are rising curves; nearly all actives have a fitted effect of over 50% in size
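Recovery from NS1-induced slow growth read by OD600 in budding yeast switched to galactose assay medium (pH 6.0, -URA) at 1:100 dilution. Compound 23 nl per well; the matching strain lacking NS1 serves as control.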
A number is an active result; – = inactive; ? = inconclusive; · = no result shown; ! = not confirmed by another sample. The list is not random: actives were taken first. Their share in the collection is about 21%. Unless noted, the call rests on the fitted dose curve; in most records, active means well fitted inhibition curve with a large enough effect; inconclusive means small, poorly fitted or top-dose-only effect, or another doubt; inactive means no such curve, though single readings can be large or run the other way.

SMILES	SARS PLpro yeast	Shiga inhibitor	Pf growth 96h	Pf growth 48h	Cycloheximide cs	NS1 inh
CCSc1nnc(NC(=O)c2ccc3ccccc3n2)s1	–	120	–	–	26	–
Cc1c(NC(=O)c2ccc(-c3ccccc3)cc2)cccc1C(=O)O	–	66	–	–	35	–
O=C(c1cc(COc2cccc(C(F)(F)F)c2)on1)N1C[C@@H]2CCC[C@H]1C2	–	77	–	?	34	–
CC(C)(C)C(=O)/C(=C/c1ccc(Cl)cc1)n1cncn1	–	–	–	15µM	–	–
COc1cc(/C=N/OCC(=O)NC2CCS(=O)(=O)C2)ccc1OC(F)F (stereo not drawn)	–	–	?	–	–	·
O=C(c1ccccn1)N1CCCC(N2CCN(c3ccc(F)cc3)CC2)C1 (stereo not drawn)	–	–	–	–	–	–
CC(=O)Nc1ccc(S(=O)(=O)Nc2nnc(Cc3ccc(Cl)cc3)s2)cc1	–	–	–	–	–	–
CCC(O)(C(=O)Nc1ccccc1C(F)(F)F)c1ccccc1OC (stereo not drawn)	–	·	–	?	·	·
O=C(Nc1cccc(S(=O)(=O)N2CCOCC2)c1)C1CCCCN1S(=O)(=O)c1ccccc1 (stereo not drawn)	–	·	?	?	·	·
Cc1ccc(NC(=O)c2cc(C(C)(C)C)nn2Cc2ccccc2)cc1	–	–	9.3µM	8.3µM	12	–
O=C(CCS(=O)(=O)c1ccccc1)Nc1ccc(-c2nc3ccccc3s2)cc1	–	–	–	–	33	–
CCn1c(C)[n+](Cc2ccccc2)c2ccc(C(=O)OC)cc21	–	–	–	?	–	·
O=C(N/N=C/c1cc(Br)c(Br)o1)c1cccnc1	–	–	13.1µM	–	–	–
Cc1cc(NS(=O)(=O)c2ccc(NC(=O)CCSc3ccc(F)cc3)cc2)nc(C)n1	–	–	–	–	–	–
CC(=O)c1ccc(NC(=S)N(C)C2CCN(C)CC2)cc1	–	–	2.08µM	–	–	–
COc1ccc(C2C(C#N)=C(N)Nc3nc4ccccc4n32)cc1 (stereo not drawn)	–	26	–	–	27	–
COc1ccc2nc(NNC(=O)C3COc4ccccc4O3)sc2c1 (stereo not drawn)	–	55.0	–	–	13.5	–
Cn1cc(Br)c(C(=O)NC2CCCCC2)n1	–	–	–	–	–	–
Cc1ccc(-c2nnn(CC(=O)N(CC(=O)NC3CCCC3)c3ccc(F)c(Cl)c3)n2)o1	–	–	13.1µM	9.28µM	–	–
CN(C1CCCCC1)S(=O)(=O)c1cccc(C#N)c1	–	–	–	–	–	–
COC(=O)Cn1c(=NC(=O)c2ccc(S(=O)(=O)N3CCc4ccccc4C3)cc2)sc2cc(OC)ccc21	–	–	?	?	–	–
Cc1nc(SCC(=O)NCCN2C(=O)CSC2=O)nc(C)c1C	–	·	·	·	·	·
CCN(Cc1ccncc1)C(=O)c1cc(COc2c(C)cccc2C)on1	–	41	–	?	11	–
COc1ccc(NC(=O)NC(C)c2ccccc2)cc1 (stereo not drawn)	–	–	–	–	–	–
CC(C)CC1Nc2ccc(C(=O)NCCCN3CCCCC3C)cc2NC1=O (stereo not drawn)	–	–	–	–	–	–
SMILES	SARS PLpro yeast	Shiga inhibitor	Pf growth 96h	Pf growth 48h	Cycloheximide cs	NS1 inh
N#Cc1ccccc1COC(=O)CCC(=O)c1cccs1	–	·	–	?	·	·
Cc1ccccc1OCC(=O)N/N=C/c1c(C)nn(-c2ccccc2)c1Cl	–	–	–	–	–	–
CCN(C[C@H]1N[C@@](CC)(C(=O)OC)[C@H]2C(=O)N(C)C(=O)[C@@H]12)S(=O)(=O)c1ccc(OC)cc1	–	·	·	·	·	·
Cc1nc(NC(=O)/C=C/c2ccco2)sc1C	–	143.8	–	–	57.3	–
CCOC(=O)COc1ccc(C(=O)Nc2cccc(Cl)c2C)cc1	–	–	–	–	–	–
COc1ccc(N2CCC(CNC(=O)Nc3ccc(Cl)cc3)C2)cc1 (stereo not drawn)	–	–	–	–	14	·
COC(C(=O)Nc1ccnn1C1CCN(C(=O)c2ccc(C)cc2)CC1)c1ccccc1 (stereo not drawn)	–	–	–	–	–	–
CN1CCN(CC(O)c2ccccc2)CC1 (stereo not drawn)	–	–	–	–	–	–
CN(Cc1ccc(C(C)(C)C)cc1)C(=O)c1ccc2c(=O)n3c(nc2c1)CCC3	–	·	?	13µM	·	·
CCOc1cc(-c2cc(N)n[nH]2)cc(OCC)c1OCC	–	–	–	13µM	–	?

Source: PubChem (National Center for Advancing Translational Sciences (NCATS))
